Assay results reported in PubChem BioAssay AID1159580 (chemical genetic matrix, 2015).
The whole screen tested about 5,500 compounds, of which about 2,000 (36%) were called active. Roughly 18% stayed inconclusive and do not appear here. No stated cut-off is given here; in the data, active means normalized growth mostly below about 0.91 (no sharp cut-off); inconclusive means no clear call, values can overlap the other calls; inactive means mostly above about 0.92. The list shows a part of the results.

Assay: chemical genetic growth profiling, strain panel (AID 1159580);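 further: tested at 20 µM; growth read once vehicle control cultures reached saturation at 30 °C; 1 = growth at the plate median or of vehicle wells; lower values mean less growth of the strain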
Details: growth OD

Measured: normalized growth

O=C(O)c1cc(O)c(O)c(O)c1
active: S. cerevisiae deletion strains, locus YLR039C, strain RIC1, active compounds read low 1.34 [resistant]
inactive: S. cerevisiae deletion strains, locus YJR066W, strain TOR1, active compounds read low 0.929 | S. cerevisiae deletion strains, locus YKL009W, strain mrt4, active compounds read low 1.03 | S. cerevisiae deletion strains, locus YKL068W, active compounds read low 1 | S. cerevisiae deletion strains, locus YKL085W, strain MDH1 (second series), active compounds read low 1.03 | S. cerevisiae deletion strains, locus YKL085W, strain MDH1, active compounds read low 1.03 | S. cerevisiae deletion strains, locus YKL160W, strain elf1, active compounds read low 1.05 | S. cerevisiae deletion strains, locus YKR001C, strain vps1, active compounds read low 1.07 | S. cerevisiae deletion strains, locus YKR026C, strain gcn3, active compounds read low 1.02 | S. cerevisiae deletion strains, locus YKR091W, strain srl3, active compounds read low 1.01 | S. cerevisiae deletion strains, locus YLL001W, strain dnm1, active compounds read low 0.997 | S. cerevisiae deletion strains, locus YLL026W, active compounds read low 1 | S. cerevisiae deletion strains, locus YLL041C, strain sdh2, active compounds read low 1.04 | S. cerevisiae deletion strains, locus YLR027C, strain aat2, active compounds read low 1.04 | S. cerevisiae deletion strains, locus YLR058C, strain SHM2, active compounds read low 1.06 | S. cerevisiae deletion strains, locus YLR102C, strain apc9, active compounds read low 1.02 | S. cerevisiae deletion strains, locus YLR113W, strain HOG1, active compounds read low 0.985 | S. cerevisiae deletion strains, locus YLR221C, strain rsa3, active compounds read low 0.981 | S. cerevisiae deletion strains, locus YLR258W, strain gsy2, active compounds read low 1.05 | S. cerevisiae deletion strains, locus YLR262C, strain YPT6 (second series), active compounds read low 1.03 | S. cerevisiae deletion strains, locus YLR262C, strain YPT6, active compounds read low 1.26 | S. cerevisiae deletion strains, locus YLR268W, strain sec22, active compounds read low 1.04 | S. cerevisiae deletion strains, locus YLR320W, strain mms22, active compounds read low 1.02 | S. cerevisiae deletion strains, locus YLR330W, strain CHS5, active compounds read low 1.03 | S. cerevisiae deletion strains, locus YLR342W, strain FKS1 (second series), active compounds read low 1.05 | S. cerevisiae deletion strains, locus YLR342W, strain FKS1, active compounds read low 1.03 | S. cerevisiae deletion strains, locus YLR357W, strain rsc2, active compounds read low 1.06 | S. cerevisiae deletion strains, locus YLR370C, strain arc18, active compounds read low 1.02 | S. cerevisiae deletion strains, locus YLR371W, strain rom2, active compounds read low 1.05 | S. cerevisiae deletion strains, locus YLR384C, strain iki3, active compounds read low 1.02 | S. cerevisiae deletion strains, locus YLR418C, strain cdc73, active compounds read low 1.11 | S. cerevisiae deletion strains, locus YML016C, strain PPZ1, active compounds read low 1.03 | S. cerevisiae deletion strains, locus YML032C, strain rad52, active compounds read low 1.03 | S. cerevisiae deletion strains, locus YML120C, strain ndi1, active compounds read low 1.01 | S. cerevisiae deletion strains, locus YML124C, strain tub3, active compounds read low 1.02 | S. cerevisiae deletion strains, locus YMR058W, strain fet3, active compounds read low 1.01 | S. cerevisiae deletion strains, locus YMR078C, strain ctf18, active compounds read low 1.03 | S. cerevisiae deletion strains, locus YMR125W, strain sto1, active compounds read low 1.03 | S. cerevisiae deletion strains, locus YMR129W, active compounds read low 1.03 | S. cerevisiae deletion strains, locus YMR205C, strain PFK2, active compounds read low 1.06 | S. cerevisiae deletion strains, locus YMR223W, strain ubp8, active compounds read low 1.02 | S. cerevisiae deletion strains, locus YMR231W, strain pep5, active compounds read low 1.01 | S. cerevisiae deletion strains, locus YMR307W, strain GAS1, active compounds read low 1.24 | S. cerevisiae deletion strains, locus YNL067W, strain RPL9B, active compounds read low 1.02 | S. cerevisiae deletion strains, locus YNL071W, strain lat1, active compounds read low 1.06 | S. cerevisiae deletion strains, locus YNL183C, strain NPR1, active compounds read low 0.933 | S. cerevisiae deletion strains, locus YNL209W, strain ssb2, active compounds read low 1.01 | S. cerevisiae deletion strains, locus YNL233W, strain BNI4, active compounds read low 1.08 | S. cerevisiae deletion strains, locus YNL248C, strain rpa49, active compounds read low 1.08 | S. cerevisiae deletion strains, locus YNL250W, strain rad50, active compounds read low 1.05 | S. cerevisiae deletion strains, locus YNL271C, strain bni1, active compounds read low 1.01 | S. cerevisiae deletion strains, locus YNL298W, strain CLA4, active compounds read low 1.01 | S. cerevisiae deletion strains, locus YNL307C, strain MCK1, active compounds read low 1.03 | S. cerevisiae deletion strains, locus YNL322C, strain KRE1 (second series), active compounds read low 1.03 | S. cerevisiae deletion strains, locus YNR049C, strain mso1, active compounds read low 1.01 | S. cerevisiae deletion strains, locus YNR052C, strain pop2, active compounds read low 1.01 | S. cerevisiae deletion strains, locus YOL006C, strain TOP1, active compounds read low 1.36 | S. cerevisiae deletion strains, locus YOL012C, strain htz1 0.913 | S. cerevisiae deletion strains, locus YOL147C, strain pex11, active compounds read low 1.02 | S. cerevisiae deletion strains, locus YOR001W, strain rrp6, active compounds read low 0.981 | S. cerevisiae deletion strains, locus YOR061W, strain CKA2, active compounds read low 1.04 | S. cerevisiae deletion strains, locus YOR069W, strain VPS5, active compounds read low 1.03 | S. cerevisiae deletion strains, locus YOR070C, strain gyp1, active compounds read low 1.02 | S. cerevisiae deletion strains, locus YOR080W, strain dia2, active compounds read low 1.01 | S. cerevisiae deletion strains, locus YOR083W, strain WHI5, active compounds read low 0.995 | S. cerevisiae deletion strains, locus YOR106W, strain vam3, active compounds read low 1.05 | S. cerevisiae deletion strains, locus YOR136W, strain idh2, active compounds read low 1.02 | S. cerevisiae deletion strains, locus YOR144C, strain elg1, active compounds read low 1.01 | S. cerevisiae deletion strains, locus YOR184W, strain ser1, active compounds read low 1.05 | S. cerevisiae deletion strains, locus YOR231W, strain MKK1, active compounds read low 0.971 | S. cerevisiae deletion strains, locus YOR265W, strain rbl2, active compounds read low 1 | S. cerevisiae deletion strains, locus YOR270C, strain vph1, active compounds read low 1.17 | S. cerevisiae deletion strains, locus YOR290C, strain snf2, active compounds read low 1.05 | S. cerevisiae deletion strains, locus YOR316C, strain cot1, active compounds read low 1.02 | S. cerevisiae deletion strains, locus YPL051W, strain arl3, active compounds read low 1.04 | S. cerevisiae deletion strains, locus YPL055C, strain LGE1, active compounds read low 1.1 | S. cerevisiae deletion strains, locus YPL078C, strain atp4, active compounds read low 1.05 | S. cerevisiae deletion strains, locus YPL106C, strain sse1, active compounds read low 1.06 | S. cerevisiae deletion strains, locus YPL240C, strain hsp82, active compounds read low 1.01 | S. cerevisiae deletion strains, locus YPL256C, strain CLN2, active compounds read low 0.968 | S. cerevisiae deletion strains, locus YPR119W, strain clb2, active compounds read low 1.05 | S. cerevisiae deletion strains, locus YPR141C, strain kar3, active compounds read low 1.02 | S. cerevisiae deletion strains, locus YPR163C, strain tif3, active compounds read low 1.03 | S. cerevisiae deletion strains, locus YPR167C, strain met16, active compounds read low 1.05 | S. cerevisiae deletion strains, strain wtn01, active compounds read low 1.03 | S. cerevisiae strains, strain wild type, active compounds read low 1.07
